Results reported in PubChem BioAssay.
Several values for one entry are separate records, joined by “and”; a condition that tells them apart may be missing. Equal entries are not always repeated. Activity calls are given as the source filed them.

Experiments:
[1] = system: Plasmodium falciparum Sir2 (PF13_0152, Sir2A); assay: pfSir2 binders on small-molecule microarrays, primary screen, biochemical, small-molecule microarray, 635 nm fluorescence (AID 1098); details: small-molecule microarray binding, fluorescence 635 nm; higher = more signal;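 further: score merges spot fluorescence intensity with its signal-to-noise ratio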
[2] = small-molecule microarray binders of probe aDKK1, primary screen, biochemical, biotinylated probe, 635/667 nm fluorescence (AID 1099); details: higher = more signal;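 further: score merges 667nm spot fluorescence with signal to noise across triplicate slides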
[3] = small-molecule microarray binders of probe aCHRDL2, primary screen, biochemical, biotinylated probe, 635/667 nm fluorescence (AID 1100); details: higher = more signal
[4] = splicing luciferase reporter signal modulators, primary screen, spliceosome inhibition project, cell-based, HEK293, splice +/- reporter (AID 1101); details: luminescence, 24 h, higher = more signal, called active from +8 up or from −8 down;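 further: HEK293 cells carrying a splicing-competent luciferase reporter gene; test concentration not given here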
[5] = molecular target: Fibroblast growth factor 10 (Homo sapiens) (UniProt O15520); assay: FGF10 binders on small-molecule microarrays, primary screen, biochemical, small-molecule microarray, 635 nm fluorescence (AID 1102); details: FGF10 binding, fluorescence 635 nm, higher = more signal
[6] = system: glycogen synthase kinase-3 (GSK3A per assay name; protocol says GSK3B); assay: GSK3 binders on small-molecule microarrays, primary screen, biochemical, small-molecule microarray, 635 nm fluorescence, GSK3A (AID 1103); details: small-molecule microarray binding, fluorescence 635 nm; higher = more signal; further: the record names both GSK3A and GSK3B
[7] = molecular target: Epidermal growth factor receptor (Homo sapiens) (UniProt P00533); assay: EGFR binders on small-molecule microarrays, primary screen, biochemical, small-molecule microarray, 635 nm fluorescence (AID 1104); details: EGFR binding, higher = more signal;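 further: score merges 667 nm emission intensity with spot signal to noise over triplicate slides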
[8] = molecular target: Follistatin-related protein 3 (Homo sapiens) (UniProt O95633); assay: FSTL3 binders on small-molecule microarrays, primary screen, biochemical, small-molecule microarray, 635 nm fluorescence (AID 1105); details: FSTL3 binding, higher = more signal;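 further: score merges emission near 667 nm and signal to noise per printed spot across three slides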
[9] = molecular target: Dickkopf-related protein 1 (Homo sapiens) (UniProt O94907); assay: DKK1 binders on small-molecule microarrays, primary screen, biochemical, small-molecule microarray, 635 nm fluorescence scan (AID 1106); details: DKK1 binding, higher = more signal;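 further: score merges emission near 667 nm with signal to noise over three replicate slides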
[10] = system: Inhibin beta A chain (activin A); assay: INHBA (activin A) binders on microarrays, primary screen, biochemical, small-molecule microarray, 635 nm fluorescence scan (AID 1107); details: small-molecule microarray binding, higher = more signal;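 further: mouse activin A protein probed at 4.33 µg/mL on printed slides; score merges bound-protein fluorescence near 667 nm with spot signal-to-noise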
[11] = system: Human papillomavirus type 1a protein E7 (residues 44-93); assay: HPV1a E7 fragment binders on microarrays, primary screen, biochemical, small-molecule microarray, residues 44-93, 635 nm fluorescence (AID 1108); details: small-molecule microarray binding, fluorescence 635 nm; higher = more signal;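 further: E7 fragment applied at 1 µg/mL in TBST for 1 h at 4 C; score combines spot fluorescence with its signal to noise ratio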
[12] = modulators of HCV replicon luciferase signal, primary screen, HCV replication inhibitor project, Huh7 cells, luciferase reporter (AID 1109); details: 48 h, higher = more signal;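 further: huh7 hepatoma cells harbouring a luciferase neomycin HCV replicon reporter; luciferase luminescence as measure of HCV replicon replication; test concentration not given here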
[13] = molecular target: Left-right determination factor 2 (Homo sapiens) (UniProt O00292); assay: LEFTY2 binders on small-molecule microarrays, primary screen, biochemical, small-molecule microarray, 635 nm fluorescence scan (AID 1110); details: LEFTY2 binding, higher = more signal
[14] = molecular target: Calmodulin-1 (Homo sapiens) (UniProt P0DP23); assay: CALM1 binders on microarrays, EGTA buffer, profiling panel, biochemical, small-molecule microarray, Cy5-labelled CALM1 (AID 1111); details: Cy5-CALM1 binding fluorescence, higher = more signal;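 further: labelled calmodulin applied in Tris saline Tween buffer holding calcium plus EGTA and DTT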
[15] = molecular target: Calmodulin-1 (Homo sapiens) (UniProt P0DP23); assay: calcium-bound CALM1 binders on microarrays, profiling panel, artefact control for SMM control-protein annotation, biochemical, small-molecule microarray, Cy5-labelled CALM1, plus calcium (AID 1112); details: Cy5-CALM1 binding fluorescence, higher = more signal;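 further: score merges spot fluorescence with signal to noise from triplicate slides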
[16] = small-molecule microarray binders of probe aWnt5a, primary screen, biochemical, biotinylated probe, 635/667 nm fluorescence (AID 1113); details: higher = more signal;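 further: score merges 667 nm fluorescence intensity with signal-to-noise per printed feature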
[17] = small-molecule microarray binders of probe aShh, primary screen, biochemical, biotinylated probe, 635/667 nm fluorescence (AID 1114); details: higher = more signal;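 further: probe is biotin-labelled aShh protein from a stem cell growth factor screen; measures binding of labelled protein to compounds printed on the slide; score merges feature fluorescence at 667 nm with signal-to-noise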
[18] = small-molecule microarray binders of probe aNog, primary screen, biochemical, biotinylated probe, 635/667 nm fluorescence (AID 1115); details: higher = more signal;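 further: probe is biotinylated aNog protein used at 0.15 µg/mL for 1 h at 4 C; z-score combines 667 nm fluorescence of each spot with its signal to noise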
[19] = molecular target: Torsin-1A-interacting protein 1 (Homo sapiens) (UniProt Q5JTV8); assay: LAP1 binders from COS7 cell lysate, primary screen, small-molecule microarray, 635/667 nm fluorescence (AID 1116); details: COS7-hLAP1 lysate binding, 635 nm fluorescence, higher = more signal
[20] = molecular target: Alpha-bungarotoxin (Bungarus multicinctus) (UniProt P60615); assay: alpha-bungarotoxin binders on microarray, profiling panel, artefact control for SMM control protein annotation, biochemical, small-molecule microarray, Alexa647 label, 635/667 nm fluorescence (AID 1117); details: alpha-BTX-A647 binding fluorescence, higher = more signal
Sequence of Alpha-bungarotoxin (Bungarus multicinctus) (P60615 whole entry, looked up): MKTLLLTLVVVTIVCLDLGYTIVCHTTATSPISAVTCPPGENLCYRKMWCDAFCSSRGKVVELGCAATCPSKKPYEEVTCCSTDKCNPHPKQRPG

Sequence of Epidermal growth factor receptor (Homo sapiens) (P00533 whole entry, looked up): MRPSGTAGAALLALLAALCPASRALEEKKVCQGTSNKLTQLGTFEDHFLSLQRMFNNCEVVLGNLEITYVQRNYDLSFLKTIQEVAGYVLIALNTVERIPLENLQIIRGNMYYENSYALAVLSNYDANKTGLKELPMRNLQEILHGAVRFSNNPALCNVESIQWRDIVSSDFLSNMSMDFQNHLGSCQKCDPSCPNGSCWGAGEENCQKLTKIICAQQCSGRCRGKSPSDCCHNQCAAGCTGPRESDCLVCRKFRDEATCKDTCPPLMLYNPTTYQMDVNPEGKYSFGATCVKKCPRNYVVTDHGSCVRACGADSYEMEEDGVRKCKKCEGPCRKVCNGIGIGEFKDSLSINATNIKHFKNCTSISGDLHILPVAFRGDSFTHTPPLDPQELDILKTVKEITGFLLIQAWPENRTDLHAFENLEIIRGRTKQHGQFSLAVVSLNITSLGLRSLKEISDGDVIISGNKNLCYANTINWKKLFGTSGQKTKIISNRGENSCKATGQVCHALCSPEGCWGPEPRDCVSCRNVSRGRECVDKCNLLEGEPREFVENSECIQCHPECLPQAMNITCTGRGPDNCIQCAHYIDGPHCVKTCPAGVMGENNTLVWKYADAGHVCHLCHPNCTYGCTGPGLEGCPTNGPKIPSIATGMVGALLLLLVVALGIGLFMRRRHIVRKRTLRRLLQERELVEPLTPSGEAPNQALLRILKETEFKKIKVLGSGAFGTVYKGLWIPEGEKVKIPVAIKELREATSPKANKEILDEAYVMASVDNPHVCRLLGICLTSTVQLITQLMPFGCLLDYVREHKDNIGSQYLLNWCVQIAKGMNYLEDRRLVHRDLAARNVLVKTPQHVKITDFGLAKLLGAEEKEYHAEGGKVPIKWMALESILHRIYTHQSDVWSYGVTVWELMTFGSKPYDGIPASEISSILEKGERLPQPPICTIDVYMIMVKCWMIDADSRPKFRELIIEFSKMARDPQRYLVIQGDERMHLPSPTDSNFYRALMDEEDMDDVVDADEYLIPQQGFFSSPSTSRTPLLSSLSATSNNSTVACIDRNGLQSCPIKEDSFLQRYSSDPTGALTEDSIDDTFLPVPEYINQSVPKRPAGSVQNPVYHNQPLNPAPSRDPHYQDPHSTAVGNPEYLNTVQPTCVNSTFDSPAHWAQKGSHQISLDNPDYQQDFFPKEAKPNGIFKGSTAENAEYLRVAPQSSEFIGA
Sequence of Follistatin-related protein 3 (Homo sapiens) (O95633 whole entry, looked up): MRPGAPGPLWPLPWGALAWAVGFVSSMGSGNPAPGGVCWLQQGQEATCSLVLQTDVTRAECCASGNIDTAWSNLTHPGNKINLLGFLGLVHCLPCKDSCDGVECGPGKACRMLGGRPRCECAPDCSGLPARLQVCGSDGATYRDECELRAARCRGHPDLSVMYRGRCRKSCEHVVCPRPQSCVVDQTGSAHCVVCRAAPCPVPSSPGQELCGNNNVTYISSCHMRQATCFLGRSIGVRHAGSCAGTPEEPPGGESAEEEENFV
Sequence of Left-right determination factor 2 (Homo sapiens) (O00292 whole entry, looked up): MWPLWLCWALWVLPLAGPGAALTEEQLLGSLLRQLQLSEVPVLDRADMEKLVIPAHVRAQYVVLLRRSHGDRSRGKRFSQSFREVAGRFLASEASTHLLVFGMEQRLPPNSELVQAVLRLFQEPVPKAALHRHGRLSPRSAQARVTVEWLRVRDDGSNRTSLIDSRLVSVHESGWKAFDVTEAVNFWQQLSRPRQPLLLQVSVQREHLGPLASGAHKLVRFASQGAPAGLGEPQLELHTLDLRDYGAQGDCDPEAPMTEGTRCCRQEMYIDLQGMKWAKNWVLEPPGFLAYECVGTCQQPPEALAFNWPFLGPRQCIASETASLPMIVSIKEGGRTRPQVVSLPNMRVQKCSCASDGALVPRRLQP
Sequence of Fibroblast growth factor 10 (Homo sapiens) (O15520 whole entry, looked up): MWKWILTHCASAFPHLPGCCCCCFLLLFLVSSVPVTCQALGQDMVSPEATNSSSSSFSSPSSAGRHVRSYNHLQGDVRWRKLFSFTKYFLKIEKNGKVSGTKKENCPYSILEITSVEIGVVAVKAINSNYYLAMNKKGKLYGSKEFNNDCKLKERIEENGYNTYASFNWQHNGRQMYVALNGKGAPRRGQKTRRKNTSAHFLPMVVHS
Sequence of Torsin-1A-interacting protein 1 (Homo sapiens) (Q5JTV8 whole entry, looked up): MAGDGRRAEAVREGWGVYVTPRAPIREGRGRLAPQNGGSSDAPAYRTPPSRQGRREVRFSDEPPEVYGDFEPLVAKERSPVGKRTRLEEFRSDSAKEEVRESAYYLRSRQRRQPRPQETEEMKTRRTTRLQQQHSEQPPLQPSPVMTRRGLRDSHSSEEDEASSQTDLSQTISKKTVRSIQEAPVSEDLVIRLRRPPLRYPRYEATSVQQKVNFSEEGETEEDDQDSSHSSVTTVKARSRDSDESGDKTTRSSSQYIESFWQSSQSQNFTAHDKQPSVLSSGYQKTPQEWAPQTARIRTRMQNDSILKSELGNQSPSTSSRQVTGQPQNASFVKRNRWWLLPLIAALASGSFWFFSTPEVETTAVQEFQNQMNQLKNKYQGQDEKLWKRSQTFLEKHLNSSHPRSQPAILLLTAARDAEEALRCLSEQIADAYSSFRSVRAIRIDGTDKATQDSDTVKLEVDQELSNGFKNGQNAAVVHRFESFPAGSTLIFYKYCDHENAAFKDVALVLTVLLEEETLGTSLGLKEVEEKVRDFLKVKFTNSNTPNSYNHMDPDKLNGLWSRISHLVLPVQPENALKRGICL
Sequence of Dickkopf-related protein 1 (Homo sapiens) (O94907 whole entry, looked up): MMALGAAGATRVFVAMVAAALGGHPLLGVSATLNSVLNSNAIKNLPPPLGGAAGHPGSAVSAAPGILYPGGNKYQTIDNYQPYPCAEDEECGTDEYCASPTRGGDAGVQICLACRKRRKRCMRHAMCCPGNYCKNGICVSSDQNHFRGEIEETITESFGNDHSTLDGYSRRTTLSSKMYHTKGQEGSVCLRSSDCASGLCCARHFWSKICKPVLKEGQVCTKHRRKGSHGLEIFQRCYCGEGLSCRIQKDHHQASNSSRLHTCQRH

Structure (SMILES) | composite z-score [1] | composite z-score [2] | composite z-score [3] | z-score [4] | composite z-score [5] | composite z-score [6] | composite z-score [7] | composite z-score [8] | composite z-score [9] | composite z-score [10] | composite z-score [11] | z-score [12] | composite z-score [13] | composite z-score [14] | composite z-score [15] | composite z-score [16] | composite z-score [17] | composite z-score [18] | composite z-score [19] | composite z-score [20]
C[N+](C)(C)CCCCCCNC(=O)[C@@H]1C[C@@H]2C(=O)N[C@@H](CCCC[N+](C)(C)C)C(=O)N2[C@@H]1c1ccc(O)cc1 | 0.892 and 0.579 | -0.126 and -0.175 | 0.229 and 0.305 | -0.0316 (inactive) and 0.431 (inactive) | 0.606 and 0.803 | -0.115 and 0.255 | 0.0444 and -0.539 | 0.8 and 0.827 | 1.11 and 0.869 | 0.908 and 0.391 | -0.259 and 0.575 | -0.0888 and 0.51 | 0.515 and 0.0005 | -0.529 and -0.759 | 0.458 and -0.85 | -0.144 and -0.13 | -0.304 and -0.221 | -0.0281 and -0.295 | 2.61 and 0.23 | -0.137 and 0.0818
C[N+](C)(C)CCCCNC(=O)[C@H]1C[C@H]2C(=O)N[C@@H](CCCC[N+](C)(C)C)C(=O)N2[C@H]1c1cccc(OCCO)c1 | 1.82 and 1.11 | -0.171 and 0.256 | -0.537 and -0.421 | 0.00747 (inactive) and -0.387 (inactive) | 1.51 and 1.39 | 0.0299 and 1.1 | 0.622 and 1.27 | 1.45 and 1.51 | 1.44 and 1.81 | 0.282 and 0.696 | -0.779 and 0.569 | -1.34 and -0.59 | 1.36 and 1.28 | -1.49 and -0.367 | -0.691 and -0.325 | -0.127 and -0.0512 | 0.0948 and 0.395 | -0.249 and -0.234 | 1.89 and 2.53 | -0.559 and 0.47
C=CCN(C(=O)C1N(CCOCCO)C(=O)C2C(C(=O)O)C3C=CC21O3)C(C)(C)C (stereo not given) | 1.73 and -1.59 | -0.128 and -0.31 | 0.867 and 0.619 | -0.235 (inactive) and 0.32 (inactive) | -1.8 and -1.24 | -1.76 and -0.852 | -2.23 and -1.56 | -2.47 and -1.69 | -2.47 and -1.32 | -1.84 and -3.28 | -1.22 and -1.53 | 0.178 and 0.975 | -4.53 and -1.35 | -0.219 and -0.133 | 0.785 and 0.498 | -0.27 and -0.352 | -0.138 and -0.214 | -0.158 and -0.509 | -1.53 and -1.78 | -0.606 and -0.737
C=CCN(CCCC)C(=O)C(c1cccs1)N(C(=O)/C=C\C(=O)O)c1c(Cl)cccc1CO (stereo not given) | 0.129 and 1.61 | -0.0631 and -0.131 | 1.25 and 0.906 | 0.173 (inactive) and 0.771 (inactive) | -2.81 and -1.97 | -0.944 and -0.892 | -2.16 and -2.02 | -1.44 and -2.65 | -3.42 and -2.44 | -3.52 and -2.04 | -1.23 and -1.01 | -0.765 and -0.992 | -3.75 and -3.83 | -0.731 and -0.883 | 0.215 and 0.584 | -0.328 and -0.303 | -0.0769 and -0.221 | -0.0173 and -0.0409 | -1.53 and -1.41 | -1.09 and -1.15
COC(=O)C1=C(C)N(Cc2ccccc2)[C@]23O[C@](C(=O)OC)(C(=O)N2[C@@H]1c1ccccc1)[C@H]1CCCC(=O)[C@H]13 | 0.355 and 0.285 | 0.0172 and -0.338 | -0.298 and -0.45 | -0.0479 (inactive) and -1.41 (inactive) | 0.526 and 0.72 | 0.201 and 0.287 | 0.218 and 0.506 | 0.336 and 0.515 | 0.421 and 0.508 | 0.518 and 0.15 | -0.525 and 0.155 | -3.35 and -1.15 | 0.877 and 0.588 | -0.127 and -0.222 | 0.0491 and -0.499 | -0.0792 and -0.0462 | -0.0146 and -0.0553 | -0.275 and -0.367 | 0.206 and 0.139 | 0.787 and 0.0026
